According to article PMC7819943, “Rice protein-binding microarrays: a tool to detect cis-acting elements near promoter regions in rice”:
Whole data set: some 68,000 sequences, median “fluorescence intensity (a.u.)” near 9,100, cut for the highest 2% near 16,000. The entries come from a sample that favours the highest values as a whole.

target: OsWRKY34 (Oryza sativa, UniProt Q0JBA9 1-250); assay: protein-binding microarray (RPBM); PBS, 2% BSA, 51.3 ng/ul salmon testes DNA, 50 uM zinc acetate, 200 nM TF, 25 C, 1 h; high values mean tight binding; settings: protein: recombinant; tags: N-terminal polyhistidine and DsRed monomer fusion (pET32a); label: CyDye5-dUTP incorporated in the synthesized complementary strand; 3' TTTTT single-stranded linker to array surface; dsDNA, one strand shown
In short: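 Binding signal here means per-feature fluorescence intensity in arbitrary units. The values were read on an Axon 4000B scanner after a custom Agilent array, double-stranded by primer extension with Cy5-dUTP, was incubated with 200 nM protein at 25 °C for 1 h in PBS with 2% BSA, salmon testes DNA and 50 µM zinc acetate, then washed. The proteins were transcription factors with an N-terminal polyhistidine tag and DsRed, expressed in E. coli BL21-CodonPlus and purified on Ni–NTA.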

OsWRKY34, sequence (Q0JBA9 entry or part of it): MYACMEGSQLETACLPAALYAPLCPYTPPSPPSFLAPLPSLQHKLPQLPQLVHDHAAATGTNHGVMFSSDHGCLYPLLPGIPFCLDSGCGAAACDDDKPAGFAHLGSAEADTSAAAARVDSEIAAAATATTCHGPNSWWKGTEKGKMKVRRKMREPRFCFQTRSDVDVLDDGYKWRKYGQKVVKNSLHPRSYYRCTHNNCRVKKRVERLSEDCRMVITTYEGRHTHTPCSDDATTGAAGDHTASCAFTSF

Sequence	binding signal
AAACTAATTTTCTGTGACACTTCCAAGTGCATACCGGAGTCGGAGTCACCTAGTGCAG	8660 fluorescence intensity (a.u.)
TTAGCAAAAACATATCCTTTCTTGCCACACTACTAAGCCACGGAGTCACCTAGTGCAG	8160 fluorescence intensity (a.u.)
TATTTTAGTGCAAGGGGCGGGCGGGCGCGGTAGAAGTCAACGGAGTCACCTAGTGCAG	18200 fluorescence intensity (a.u.)
CGCCGTTGACTTTTTCTCACATGTTTGACCATTCGTCTTACGGAGTCACCTAGTGCAG	42500 ± 475 fluorescence intensity (a.u.)
CTTTTGCAACTCAAGCTACTATATCTATGATGGCATCTGACGGAGTCACCTAGTGCAG	8400 fluorescence intensity (a.u.)
ATGGTTCGATTATTGGTGGAGTTCTCTCTCGGTTTCTCCGCGGAGTCACCTAGTGCAG	10600 fluorescence intensity (a.u.)
TGCAGTGCGGCGTCACCTATCTCGTGGGCGCTTTCTTAGACGGAGTCACCTAGTGCAG	9080 fluorescence intensity (a.u.)
TTTCTCCGTCGTCTTCCTCTACTGGTTCTATGTCTTCTCACGGAGTCACCTAGTGCAG	18800 fluorescence intensity (a.u.)
TTCTCTACATTGTTCATTTAGTATTTTTTTCTTTTCATTTCGGAGTCACCTAGTGCAG	10700 fluorescence intensity (a.u.)
AACCTCTACTGCTCCATATATTTTCTTTCTGTCAGCCCATCGGAGTCACCTAGTGCAG	11200 fluorescence intensity (a.u.)
GTGGTGGTGGTGGTGGTGGTGGTGGTGGTGCACGGCCATGCGGAGTCACCTAGTGCAG	16400 fluorescence intensity (a.u.)
GGTAGGGCTGCCGCCGGTGGGTAGGGGTGGTGGATTTTTTCGGAGTCACCTAGTGCAG	14400 fluorescence intensity (a.u.)
ATCGGCGCCGTCGACCGCGACCACCCTGCCGCCGAGCGCCCGGAGTCACCTAGTGCAG	10300 fluorescence intensity (a.u.)
GGTTAGGGTTTGGGGTGGGGAGGGGTGGATGCGCGTGGGCCGGAGTCACCTAGTGCAG	21600 fluorescence intensity (a.u.)
TCAAAATATTTGACACCGTTGACTTTTTAGGACGTGTTTACGGAGTCACCTAGTGCAG	24900 fluorescence intensity (a.u.)
CCCGTGTCTTGTGTGTTTCCATTCTCGCGAACCTTCCACACGGAGTCACCTAGTGCAG	9910 ± 264 fluorescence intensity (a.u.)
ATGCTGAATTGGGTTGGGCTGGGGAGGAATTATAGACTATCGGAGTCACCTAGTGCAG	17500 fluorescence intensity (a.u.)
GGGTCAGAGGGTAGGTTATTGTTGGGTAGGTGTGGAATTGCGGAGTCACCTAGTGCAG	9800 fluorescence intensity (a.u.)
AACCTCTCATTTAATAAGATTCATCACAGTCTTTTTTTTTCGGAGTCACCTAGTGCAG	9990 fluorescence intensity (a.u.)
CCCTCGTCTTCTTCTCCACGCGACGCCGGTCAAAGTTTGACGGAGTCACCTAGTGCAG	10700 fluorescence intensity (a.u.)
GGTGGGTGTGTGCTTGTTTCGGCGTGTGATTTGGGCGGAGCGGAGTCACCTAGTGCAG	16500 fluorescence intensity (a.u.)

Sequence	binding signal
CTTGTAGCTGTAATTCCCTATTGTTGTTTTTCGGTACTGTCGGAGTCACCTAGTGCAG	13200 fluorescence intensity (a.u.)
TCCCTTCCCTGTTCCTGGCGACGTGTCACCTTCTTATTCGCGGAGTCACCTAGTGCAG	8050 fluorescence intensity (a.u.)
AAATGTGGTTTTGATGGTTTCCAACATATATTTATCGGTTCGGAGTCACCTAGTGCAG	8570 fluorescence intensity (a.u.)
AGTTGTGGACTGGAAGAGAGGGGAGGCATGGGGACAAAGACGGAGTCACCTAGTGCAG	9320 fluorescence intensity (a.u.)
ATCGACCTCCATTTTAACGTACGACTCCCTAAGAGACCCGCGGAGTCACCTAGTGCAG	9660 fluorescence intensity (a.u.)
TACCCACACACACACAAGAACACGCGCCACATTTGTCATTCGGAGTCACCTAGTGCAG	10900 fluorescence intensity (a.u.)
TGTTCTTGCTACGCTGGGAGGGGAGGGGTGGCGCCGCGGCCGGAGTCACCTAGTGCAG	21700 fluorescence intensity (a.u.)
TTATTATGGTTATATTGTACTAATTCATTGTCCAGGTTTTCGGAGTCACCTAGTGCAG	8430 fluorescence intensity (a.u.)
AATTTCTGCTGCCATTTTCTATGTTCTTTAGTCTAAGTTTCGGAGTCACCTAGTGCAG	14700 fluorescence intensity (a.u.)
TTCTTCCCAGATCGTGCTTCTCCCACTCGGATCAGCCGCCCGGAGTCACCTAGTGCAG	8110 fluorescence intensity (a.u.)
CAACATACAGGGAGTTTTTACCGGCCGCCCTCTACTCTCACGGAGTCACCTAGTGCAG	9800 fluorescence intensity (a.u.)
TCATGGATTATCTCTTTAATGTATAACGCCGTTGACTTTTCGGAGTCACCTAGTGCAG	14300 fluorescence intensity (a.u.)
TCCACATCATCCGACCAACTCTACCAGCCATTCCACCCGCCGGAGTCACCTAGTGCAG	9160 fluorescence intensity (a.u.)
GTCCGCTTCCATTGGGAGCGCGGCTACTGGCTGGGTTTACCGGAGTCACCTAGTGCAG	8770 fluorescence intensity (a.u.)
GCATTTCCAGGCCCACGGAAGCCACGCTTCTTCTCCAGCGCGGAGTCACCTAGTGCAG	8060 fluorescence intensity (a.u.)
GCTCCGCCTGCCAGATCCATATGAGCCACCTGCGCCGCTACGGAGTCACCTAGTGCAG	8720 fluorescence intensity (a.u.)
AGGGAGAGTGTGGGTGCGTGGGGCATATGGTGGTGCGGTGCGGAGTCACCTAGTGCAG	9950 fluorescence intensity (a.u.)
ACTTATTTTAGTTTGACTTGATTTTTCATCAAATGTTTTTCGGAGTCACCTAGTGCAG	10400 fluorescence intensity (a.u.)
ACTTTTTAAAACATGTTTGACCGTTCATCTTATTTAAAAACGGAGTCACCTAGTGCAG	8690 fluorescence intensity (a.u.)
GGTTGGCAGCGGCGGCGGAGGTGGGGAGAGGCGGGTGGTTCGGAGTCACCTAGTGCAG	13600 fluorescence intensity (a.u.)
ACTGCTGTCTCCGCGTTACTCTACGCATGCATGCATGTATCGGAGTCACCTAGTGCAG	10000 fluorescence intensity (a.u.)
